68 molecules from ChEMBL document CHEMBL3988442, “University of Dundee, Small-Polar-MMV Screening Library” (2021) can be followed below.

In all, about 48,000 compounds went through this assay and about 13,000 (27%) showed an effect of 50% or more. This is one part of the list.

This experiment concerns Wolbachia pipientis. Kind of experiment: Anti-Wolbachia Cell-Based Screen. The note with it: 5 µM. Type of experiment: functional. Also noted: scale not given: in the data most compounds retested in dose-response had high values.
Turning to `CCN(Cc1cccc(Cl)c1)Cc1ncc(C(C)(C)C)o1`, the “Percent Effect” value is recorded as -36.69%.
On to `O=C1N(c2ccsc2)CCC12CCCN(c1ncc(F)cn1)C2` (stereo not drawn), for which the “Percent Effect” value is 91.96%.
The same measure for `CN(C)C(C(=O)NCC1(N(C)C)CCOCC1)c1ccccc1F` (stereo not drawn): -12.63%.
For `Cc1ccoc1CNC(C)c1nnc2n1CCCC2` (stereo not drawn) the value was -17.53%; for `CNC(=O)CN1CCC(NC(=O)CC(C)CCc2ccccc2)CC1` (stereo not drawn), 1.042%; for `CC(C)c1n[nH]c(C2CN(Cc3nnc(C4CC4)n3C)CCO2)n1` (stereo not drawn), 4.048%.
The same measure for `CCCc1nc(C)c(C(=O)Nc2cccc(C)n2)s1`: 125.8%; for `COc1cc(F)ccc1-c1cnc(N)cn1`: 4.903%; for `COc1cccc(Nc2nc(-c3ccncc3)nc3c2CNCC3)c1.Cl`: 140.9%.
On to `CCS(=O)(=O)CCSc1ccc(Br)cc1`, for which the “Percent Effect” value is 61.96%.
`CNS(=O)(=O)CC(=O)N(Cc1ccsc1)c1ccccc1`: the “Percent Effect” value is listed as 7.339%.
For `CCN1CCN(C(=O)c2cc(NC(=O)c3ccccc3)n(C)n2)CC1` the value was 93.08%.
As for `Cc1nc(C2CCN(C)CC2)cc(N2CCOc3ccc(Cl)cc3C2)n1`, the “Percent Effect” value turned out to be -7.272%.
In the case of `O=C(Nc1nncs1)N1CCCN(C2CCCC2)CC1`, the “Percent Effect” value amounted to -1.803%.
For `CCN(C)c1ncnc2c1CCN(Cc1ccc(OC)cc1)CC2.O=C(O)C(F)(F)F.O=C(O)C(F)(F)F` the value was -7.101%; for `COCCN(Cc1c(C)nn(C)c1C)C(=O)C1COc2ccccc2C1` (stereo not drawn), -13.07%; for `O=C(CN1CCOC(CNc2cccnn2)C1)N1CCCCC1` (stereo not drawn), 113.9%.
Turning to `COc1cc(NC(=O)NCc2ccccn2)cc(OC)c1`, the “Percent Effect” value was determined as 6.3%.
As to `CCCn1ncc(-c2nc3c(cnn3CC)[nH]2)c1C`, the “Percent Effect” value was -25.23%.
With `CC(C)c1nc(C(=O)N2CCCC(n3cncn3)C2)c[nH]1` (stereo not drawn), the “Percent Effect” value was 7.683%.
Take `c1csc(-c2nc(CN3CCOC(Cn4cncn4)C3)co2)c1` (stereo not drawn): the “Percent Effect” value turned out to be 1.427%.
Consider `CC(=O)N1CCC(NC(=O)Cc2csc(C(C)(C)C)n2)CC1`, for which the “Percent Effect” value was -8.702%.
For `CC(C1CCN(Cc2cnn(C)c2C2CC2)CC1)N1CCN(C)CC1` (stereo not drawn) the value was -5.459%; for `COCc1nc(CNC2CCSC2)no1` (stereo not drawn), -14.23%; for `Cc1ccc(F)c(C(=O)Nc2cccc(CCN3CCCC3)c2)c1`, -3.643%.
Take `Cc1nn(C)c(C)c1OCC(=O)NCC(O)c1ccco1` (stereo not drawn): the “Percent Effect” value was 9.29%.
For `COC1CCN(C(=O)c2ccccc2NCc2cccnc2)CC1` the value was 112.6%; for `CCn1cc(CNC2CC(=O)N(CCc3cccc(Cl)c3)C2)cn1` (stereo not drawn), -6.807%; for `O=C(c1cccc2[nH]ccc12)N1CCC2(CCOC2)C1` (stereo not drawn), -0.4242%.
In the case of `Cc1cc(C(F)(F)F)nc(CNC(=O)CCC2CCCCN2C)n1` (stereo not drawn), the “Percent Effect” value is recorded as -1.594%.
The same measure for `O=C(c1cncc(N2CCCC3(CCNCC3)CC2)n1)N1CCCCC1`: 3.422%.
In the case of `COC(=O)N1CCCN(C(=O)NCc2ccc(Cl)s2)CC1`, the “Percent Effect” value was 11.92%.
For `COc1c(C2CCCN2c2ncnc3c2CCC3)c(C)nn1C` (stereo not drawn) the value was -10.62%; for `CC(C)C(=O)NS(=O)(=O)CCc1ccccc1`, -1.365%.
The same measure for `COc1cccc(-c2nc(C)c(C(=O)NC(CO)CCSC)s2)c1` (stereo not drawn): -11.86%; for `COc1ccc(OCCN(C)Cc2nc3c(cnn3C)c(=O)[nH]2)cc1`: 98.39%.
For `Cc1ccc(N(C)CC(O)COCc2ccccc2)c(C)c1` (stereo not drawn) the value was -35.03%; for `Cc1[nH]c(=O)c(C#N)cc1C(=O)N1C[C@@H](CN2CCCC2)C[C@H](CO)C1`, 10.61%.
For the molecule `Cc1cc(CC(=O)NC2CCCN(c3ccccc3F)C2=O)n[nH]1` (stereo not drawn), the “Percent Effect” value is recorded as 95.19%.
`CN(C)C[C@H]1OC[C@@H]2CCN(C(=O)c3ccco3)C[C@@H]21.O=C(O)C(F)(F)F`: the “Percent Effect” value is 5.332%.
As to `COCC1Cn2nnc(-c3cnn(C)c3)c2CN1Cc1ccsc1.O=C(O)C(F)(F)F` (stereo not drawn), the “Percent Effect” value was 97.96%.
The same measure for `C=C(C)COc1cccc(CN(C)C(C)c2ccncn2)c1` (stereo not drawn): 2.778%; for `Cc1cc(NC(=O)CCN2CCn3c(C)nnc3C2)no1`: -12.27%.
For `Cc1c[nH]nc1C1CCCCN1C(=O)CCn1nccc1C` (stereo not drawn) the value was 91.05%.
As to `OCCCN1CCCC1c1ccc(Br)cc1` (stereo not drawn), the “Percent Effect” value is on record as -3.155%.
`CC(C)CN1CCCC1c1cc[nH]n1` (stereo not drawn): the “Percent Effect” value amounted to 114.8%.
Consider `O=c1[nH]nc(SCC2CCCCO2)n1C1CC1` (stereo not drawn), for which the “Percent Effect” value came out at 3.518%.
For the molecule `Cn1cc(CN2CCc3ncn(C)c3C2COCc2cccnc2)cn1` (stereo not drawn), the “Percent Effect” value was -2.593%.
The same measure for `COCC(=O)N1CCCC1c1nccnc1Nc1ncccn1` (stereo not drawn): 112.6%; for `COc1cccc(COCC(=O)N2CCCC(c3nncn3C)C2)c1` (stereo not drawn): -0.5429%; for `O=C(c1ccc[nH]1)N1CCc2c(cccc2S(=O)(=O)N2CCOCC2)C1`: 94.62%.
The same measure for `CCN(C(=O)c1ccc2nnc(C3CCN(C(C)=O)C3)n2c1)C(C)C` (stereo not drawn): -2.519%.
As for `NCCSc1nccc(-c2cnc(C3CC3)nc2-c2ccco2)n1`, the “Percent Effect” value amounted to 112.5%.
For `Cc1ccc(Cl)cc1NS(=O)(=O)c1cc(C(N)=O)n(C)c1` the value was -91.07%; for `CCCC1(NC(=O)C(c2ccc(F)cc2)N(C)C)CC1` (stereo not drawn), 19.19%.
`Cc1nc(CN2CCC3(CC2)CC(c2cccnc2)C(=O)N3C)cs1.O=C(O)C(F)(F)F.O=C(O)C(F)(F)F` (stereo not drawn): the “Percent Effect” value worked out at 114.5%.
For `COCCC(=O)N1C[C@@H]2COC[C@]2(COCc2cccnc2)C1` the value was -10.08%; for `CC(C)(C)C(=O)NCCC1CN(Cc2ccccc2F)CCO1` (stereo not drawn), -7.627%.
The same measure for `Cc1ccc(-n2nnc(CC(=O)N3CCSCC3)c2C)cc1`: 7.911%; for `Cn1cc(CN2CCc3ncnc(N4CCCC4)c3CC2)cn1`: 6.266%.
For `CCCc1cc(C(=O)Nc2nc(SC)ns2)n(C)n1` the value was 129.6%; for `CCS(=O)(=O)NCC(=O)N(C1CC1)C1Cc2ccccc2C1`, 0.1274%; for `Cc1cnn(CC2CCCCN2CCn2cncn2)c1` (stereo not drawn), -5.934%.
Take `O=C(NCCn1ccc(-c2ccccn2)n1)c1ccncc1`: the “Percent Effect” value is -7.154%.
Consider `CC(C)=CCn1ncc(N2CCCCC2)cc1=O`, for which the “Percent Effect” value is 8.054%.
Regarding `Cc1noc([C@@]23CCO[C@@H]2CCN(Cc2scnc2C)C3)n1.O=C(O)C(F)(F)F`, the “Percent Effect” value is 105.3%.
The same measure for `COc1ccccc1C(O)Cn1cc(C(=O)NCC2CC2)nn1` (stereo not drawn): -12.95%; for `CCc1noc(CC)c1CNC(=O)Nc1ccc2[nH]nnc2c1`: 5.627%.
